For assay [1], the target named is Norway rat Vesicular Monoamine Transporter (VMAT2), neurotransmitter transporter, Slc18a2 (gene 25549) (UniProt Q01827). The assay is described as follows: NVS_TR_rVMAT2: NovaScreen (NVS) Transporter Assay for Norway rat Vesicular Monoamine Transporter (VMAT2), neurotransmitter transporter (AID 2283376).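 Further: actives lower the bound radioligand signal below the DMSO level.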 The essentials:
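Rat forebrain tissue preparation used in a cell-free radioligand binding format; displacement read by filter-based scintillation counting 1 hour after dosing. Primary screen in duplicate at 25 uM, actives then run in concentration series; loss of signal versus DMSO baseline.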

Assay [2] addresses rat Gamma-Aminobutyric Acid Type A Receptor BDZ, alpha 6 site (GABARa6), Gabra6 (gene 29708) (UniProt P30191). Briefly: NVS_LGIC_rGABARa6: NovaScreen (NVS) Ligand-Gated Ion Channel Assay for rat Gamma-Aminobutyric Acid Type A Receptor BDZ, alpha 6 site (GABARa6) (AID 2283339). The procedure, abridged:
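Rat cerebellar membranes; radioligand binding, filtration and scintillation counting, read 1 h after dosing. Single-concentration duplicate screen at 25 uM, then concentration-response up to 50 uM for actives; loss of signal fitted versus DMSO baseline.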

The target in assay [3] is Estrogen receptor (Homo sapiens) (UniProt P03372). Briefly: NVS_NR_hER: NovaScreen (NVS) Nuclear Receptor Binding Assay for human Estrogen Receptor (ER) (AID 2283348). The procedure, abridged: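 Cell-free radioligand binding with protein extracted from MCF7 cells; scintillation counting 18 hours after dosing. Loss of signal versus DMSO baseline read as displacement; primary single-concentration screen at 25 uM in duplicate, actives retested in concentration series.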
Chain of Estrogen receptor (Homo sapiens) (P03372 whole entry, looked up): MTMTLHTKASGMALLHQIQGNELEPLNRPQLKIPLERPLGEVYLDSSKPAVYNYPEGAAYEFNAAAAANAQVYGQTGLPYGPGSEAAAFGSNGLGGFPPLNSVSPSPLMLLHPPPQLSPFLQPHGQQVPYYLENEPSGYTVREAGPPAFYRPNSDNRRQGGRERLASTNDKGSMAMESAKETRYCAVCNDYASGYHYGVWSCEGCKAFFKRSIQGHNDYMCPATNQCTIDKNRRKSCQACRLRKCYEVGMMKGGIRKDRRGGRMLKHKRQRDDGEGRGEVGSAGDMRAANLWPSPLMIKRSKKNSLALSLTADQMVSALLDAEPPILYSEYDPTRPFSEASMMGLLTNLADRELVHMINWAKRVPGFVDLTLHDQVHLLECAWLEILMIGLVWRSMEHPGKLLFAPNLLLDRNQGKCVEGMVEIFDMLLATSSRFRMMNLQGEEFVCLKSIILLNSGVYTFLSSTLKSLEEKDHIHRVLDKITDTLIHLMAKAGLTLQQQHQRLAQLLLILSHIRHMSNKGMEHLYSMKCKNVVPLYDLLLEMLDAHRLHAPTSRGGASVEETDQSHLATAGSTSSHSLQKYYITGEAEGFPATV

In assay [4] the target is mouse Estrogen Receptor alpha (Era), Esr1 (gene 13982) (UniProt P19785). The assay is described as follows: NVS_NR_mERa: NovaScreen (NVS) Nuclear Receptor Binding Assay for mouse Estrogen Receptor alpha (Era) (AID 2283378).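 Further: hit means loss of bound radioligand signal relative to DMSO.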 The essentials:
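Extracted mouse Era incubated with tritiated or iodinated radioligand plus test chemical, 18 h. Bound fraction separated on filters, counted by scintillation. DMSO = negative control/baseline; duplicate single-point at 25 uM, then concentration-response follow-up.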

Assay [5] in a line: TOX21_p53_BLA_p2_viability: Viability Assessment in the Tox21 HCT-116 p53 Agonism Beta-lactamase Assay, Phase 2 (AID 2283591).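 Further: compound exposure lasted 16 h at 37 °C; actives lower the ATP signal meaning cytotoxicity.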 The essentials:
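HCT-116 p53-bla cells (4000/well) rested 5 h at 37C, then received compounds in DMSO (217-fold dilution) for 16 h at 37C, 5% CO2. After the CCF4 read, CellTiter-Glo was added; ATP luminescence was read after 30 min at room temperature.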

The target in assay [6] is Cellular tumor antigen p53 (Homo sapiens) (UniProt P04637). Briefly: TOX21_p53_BLA_p3_ratio: Tox21 HCT-116 p53 Agonism Beta-lactamase Assay, Ratio, Phase 3 (AID 2283596). The procedure, abridged:
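HCT116 p53-bla cells (4000/well) given compound in DMSO (217-fold dilution) after 5 h, incubated 16 h at 37C. CCF4-AM substrate 2 h at room temperature; 460/530 nm emission ratio, gain fitted against DMSO.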

The target is the same in assay [7]. Briefly: TOX21_p53_BLA_p2_ratio: Tox21 HCT-116 p53 Agonism Beta-lactamase Assay, Ratio, Phase 2 (AID 2283592). The essentials:
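HCT116 p53-bla; 4000 cells/well; 5 h pre-incubation; cpd in DMSO, 217-fold dilution; 16 h 37C/5% CO2; CCF4-AM 2 h RT; Ex 405, Em 460/530 ratio; DMSO = baseline; positive fitting direction.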

The nature of assay [8]: TOX21_p53_BLA_p3_viability: Viability Assessment in the Tox21 HCT-116 p53 Agonism Beta-lactamase Assay, Phase 3 (AID 2283593).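 Further: cells exposed to compound for 16 h before reading.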 The procedure, abridged: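 HCT-116 cells (4000/well) rested 5 h at 37C, then got DMSO compounds by pin tool (217-fold dilution) for 16 h at 37C, 5% CO2. After the bla read, CellTiter-Glo was added and luminescence read at 30 min, room temperature.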

The target in assay [9] is Cellular tumor antigen p53 (Homo sapiens) (UniProt P04637). The assay is described as follows: TOX21_p53_BLA_p5_ratio: Tox21 HCT-116 p53 Agonism Beta-lactamase Assay, Ratio, Phase 5 (AID 2283599). The essentials: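 HCT-116 cells carrying a p53-inducible beta-lactamase reporter were seeded at 4000 cells/well and dosed after 5 h with compound in DMSO (217-fold dilution). After 16 h at 37C, CCF4-AM substrate was added for 2 h, and the 460/530 nm emission ratio was scored as gain-of-signal versus DMSO.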
Chain of Cellular tumor antigen p53 (Homo sapiens) (P04637 whole entry, looked up): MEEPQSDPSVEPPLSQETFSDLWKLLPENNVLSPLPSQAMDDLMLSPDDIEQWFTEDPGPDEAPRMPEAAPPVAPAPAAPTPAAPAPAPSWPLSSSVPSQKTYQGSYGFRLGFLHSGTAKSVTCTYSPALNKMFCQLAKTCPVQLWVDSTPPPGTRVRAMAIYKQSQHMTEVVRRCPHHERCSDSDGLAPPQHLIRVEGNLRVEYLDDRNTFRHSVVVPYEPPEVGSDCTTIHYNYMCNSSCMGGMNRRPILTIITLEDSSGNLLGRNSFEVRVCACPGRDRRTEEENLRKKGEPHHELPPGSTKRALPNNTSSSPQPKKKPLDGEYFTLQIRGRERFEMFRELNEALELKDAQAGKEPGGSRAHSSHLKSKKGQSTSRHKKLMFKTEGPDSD

Assay [10] is described as follows: TOX21_p53_BLA_p5_viability: Viability Assessment in the Tox21 HCT-116 p53 Agonism Beta-lactamase Assay, Phase 5 (AID 2283600). The essentials: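 4000 cells/well; 5 h pre-incubation; DMSO compounds pin-transferred, 217-fold dilution; 16 h, 37C/5% CO2; CCF4-AM 2 h RT; CellTiter-Glo 30 min RT; luminescence.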
Assay [11] deals with Cellular tumor antigen p53 (Homo sapiens) (UniProt P04637). The assay is described as follows: TOX21_p53_BLA_p4_ratio: Tox21 HCT-116 p53 Agonism Beta-lactamase Assay, Ratio, Phase 4 (AID 2283601). The procedure, abridged:
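HCT116 cells carrying an inducible beta-lactamase reporter were plated at 4000 cells/well, rested 5 h, then exposed to compounds in DMSO (217-fold dilution) for 16 h at 37C. CCF4-AM substrate was loaded 2 h at room temperature; 460/530 nm emission ratio scored gain-of-signal versus DMSO.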

Records with an inconclusive call do not appear. Active and inactive are the calls of the source. How the source made its calls: active means hit-call score of the fitted dose curve at least 0.9, where 1 is the maximum; inconclusive means response in the unintended direction; inactive means score below 0.9.

Chain of rat Gamma-Aminobutyric Acid Type A Receptor BDZ, alpha 6 site (GABARa6), Gabra6 (gene 29708) (P30191 whole entry, looked up): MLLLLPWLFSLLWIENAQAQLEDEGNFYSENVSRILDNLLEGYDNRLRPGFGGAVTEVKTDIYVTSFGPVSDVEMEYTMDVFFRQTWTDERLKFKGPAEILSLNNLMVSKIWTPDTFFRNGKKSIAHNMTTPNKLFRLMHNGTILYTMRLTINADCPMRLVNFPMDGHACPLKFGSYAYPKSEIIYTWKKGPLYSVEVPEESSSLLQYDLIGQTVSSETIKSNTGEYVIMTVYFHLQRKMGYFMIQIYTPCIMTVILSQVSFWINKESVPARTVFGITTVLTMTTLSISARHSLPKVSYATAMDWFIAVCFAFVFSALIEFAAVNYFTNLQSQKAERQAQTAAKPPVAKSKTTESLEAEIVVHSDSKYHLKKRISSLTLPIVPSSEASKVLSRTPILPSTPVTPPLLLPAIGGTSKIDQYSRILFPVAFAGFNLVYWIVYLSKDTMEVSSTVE
Chain of mouse Estrogen Receptor alpha (Era), Esr1 (gene 13982) (P19785 whole entry, looked up): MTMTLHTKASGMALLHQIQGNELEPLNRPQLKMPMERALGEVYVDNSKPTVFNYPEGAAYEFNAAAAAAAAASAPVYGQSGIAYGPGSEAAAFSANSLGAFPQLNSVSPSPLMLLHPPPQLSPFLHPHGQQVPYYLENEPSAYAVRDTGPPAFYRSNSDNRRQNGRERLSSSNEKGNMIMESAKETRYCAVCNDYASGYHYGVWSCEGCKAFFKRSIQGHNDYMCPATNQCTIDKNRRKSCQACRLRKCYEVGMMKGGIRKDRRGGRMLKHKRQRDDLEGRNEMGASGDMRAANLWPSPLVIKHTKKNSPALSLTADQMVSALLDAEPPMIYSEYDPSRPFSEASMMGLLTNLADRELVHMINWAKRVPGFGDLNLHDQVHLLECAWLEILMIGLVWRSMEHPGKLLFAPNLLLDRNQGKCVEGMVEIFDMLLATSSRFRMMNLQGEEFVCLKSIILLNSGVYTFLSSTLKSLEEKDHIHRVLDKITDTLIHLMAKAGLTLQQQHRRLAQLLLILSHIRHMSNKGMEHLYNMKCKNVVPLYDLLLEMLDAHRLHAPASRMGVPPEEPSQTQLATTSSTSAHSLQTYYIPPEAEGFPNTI
Chain of Norway rat Vesicular Monoamine Transporter (VMAT2), neurotransmitter transporter, Slc18a2 (gene 25549) (Q01827 whole entry, looked up): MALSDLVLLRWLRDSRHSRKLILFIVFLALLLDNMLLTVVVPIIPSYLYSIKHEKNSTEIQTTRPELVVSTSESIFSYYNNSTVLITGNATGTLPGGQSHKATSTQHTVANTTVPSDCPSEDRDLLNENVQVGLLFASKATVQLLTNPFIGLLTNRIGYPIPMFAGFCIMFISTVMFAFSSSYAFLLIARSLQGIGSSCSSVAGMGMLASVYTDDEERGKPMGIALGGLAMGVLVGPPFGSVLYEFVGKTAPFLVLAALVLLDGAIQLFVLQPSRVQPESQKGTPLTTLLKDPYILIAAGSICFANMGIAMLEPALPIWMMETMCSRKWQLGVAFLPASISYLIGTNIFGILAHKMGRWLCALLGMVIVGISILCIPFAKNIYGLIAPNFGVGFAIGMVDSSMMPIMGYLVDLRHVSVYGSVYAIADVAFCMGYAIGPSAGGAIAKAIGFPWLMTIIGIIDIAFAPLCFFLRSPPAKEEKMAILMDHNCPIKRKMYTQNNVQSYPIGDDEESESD

Turning to `NNC(=O)c1ccncc1`, the compound was called inactive in [1].

`Cc1cccc(C)c1[N+](=O)[O-]`: the call in assay [2] was inactive.

`COC(=O)C(C)N(C(=O)Cc1ccccc1)c1c(C)cccc1C` (stereo not given): the compound was called inactive in assay [3], in assay [4], in assay [5] and in assay [6].

In general, AC50 refers to the midpoint of the concentration-response curve, whichever way the signal moves. `CC(C)OC(=O)C(O)(c1ccc(Cl)cc1)c1ccc(Cl)cc1`: the compound was called inactive in assay [3], in [4], in [7], in assay [8], in [6] and in [10]. Moreover, the concentration at half-maximal activity (AC50) in [9] is 66.6 µM (active); in assay [11], 69.8 µM (active).

For the compound `CCOc1ccc2[nH]cc(C(=O)NCc3ccccc3)c(=O)c2n1`, the AC50 in assay [2] was 0.215 µM (active).

Source of the values: PubChem BioAssay (EPA / NIEHS).
